This passage reports Potency results from PubChem BioAssay (Tox21).

Each structure is given as a SMILES string. Inconclusive results are not listed. Unmarked numbers belong to inactive results. Calls of active or inactive are those of the source. Unless noted, the call rests on the fitted dose curve.

A short description of experiment [1]: qHTS assay to identify small molecule agonists of the peroxisome proliferator-activated receptor delta (PPARd) signaling pathway - cell viability counter screen (AID 743211; active means well fitted curve in the direction sought with a large enough effect in the repeat runs; an effect the other way counts as inactive or inconclusive; further: nearly all actives have a fitted effect of over 55% in size; further: potency means the concentration at half of the fitted maximal effect). The following applies: PPARd-bla HEK293H viability, CellTiter-Glo luminescence, 17 h; series mostly up to 62.6 µM. The method in brief:
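Following 5 h plating at 37 C and 5% CO2, PPARd UAS-bla HEK293H cells took up test compounds for 17 h. Viability was quantified by luminescence 30 min after CellTiter-Glo addition at room temperature.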
For orientation: In qHTS, concentration-response curves come from the screen itself.

In experiment [2] the target is Peroxisome proliferator-activated receptor delta (Homo sapiens) (UniProt Q03181). As to the kind of experiment: qHTS assay to identify small molecule agonists of the peroxisome proliferator-activated receptor delta (PPARd) signaling pathway (AID 743212). Particulars: HEK293H PPARd-UAS-bla, beta-lactamase FRET ratio, 17 h; series mostly up to 62.6 µM. The method in brief: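 Quantitative high-throughput agonist screen in a HEK293H beta-lactamase reporter line under UAS control. Compounds in DMSO, at 37 C. Fluorescence read after 2 h with FRET substrate at room temperature.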
Peroxisome proliferator-activated receptor delta (Homo sapiens), sequence (Q03181 whole entry, looked up): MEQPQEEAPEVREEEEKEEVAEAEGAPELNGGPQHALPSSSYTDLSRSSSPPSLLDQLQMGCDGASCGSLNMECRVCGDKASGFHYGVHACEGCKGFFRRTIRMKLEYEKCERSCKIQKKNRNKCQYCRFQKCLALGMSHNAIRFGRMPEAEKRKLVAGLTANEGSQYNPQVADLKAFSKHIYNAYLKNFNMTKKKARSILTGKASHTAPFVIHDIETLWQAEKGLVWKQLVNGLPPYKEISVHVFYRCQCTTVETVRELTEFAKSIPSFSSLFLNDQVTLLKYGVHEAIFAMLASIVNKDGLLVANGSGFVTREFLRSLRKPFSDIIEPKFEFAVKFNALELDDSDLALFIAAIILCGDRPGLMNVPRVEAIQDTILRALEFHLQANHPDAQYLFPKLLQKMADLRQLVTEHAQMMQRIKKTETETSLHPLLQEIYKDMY

Experiment [3] is described as follows: qHTS assay to identify small molecule antagonists of the peroxisome proliferator-activated receptor delta (PPARd) signaling pathway - cell viability counter screen (AID 743213; active means well fitted curve in the direction sought with a large enough effect in the repeat runs; an effect the other way counts as inactive or inconclusive; further: nearly all actives have a fitted effect of over 50% in size). The following applies: PPARd-bla HEK293H viability, CellTiter-Glo luminescence, 17 h; series mostly up to 62 µM. The method in brief: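 Luminescence from CellTiter-Glo, added after the bla read and incubated 30 min at room temperature, gives viability of HEK293H PPARd-bla cells exposed to compounds for 17 h at 37 C with 300 nM L165041.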

Experiment [4] addresses Peroxisome proliferator-activated receptor delta (Homo sapiens) (UniProt Q03181). The experiment can be described thus: qHTS assay to identify small molecule antagonists of the peroxisome proliferator-activated receptor delta (PPARd) signaling pathway (AID 743215; active means well fitted inhibition curve with a large enough effect in the signal ratio in the repeat runs, not every such curve was filed as active; the % refers to the signal ratio;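 further: cells stimulated with agonist L165041 at 300 nM final during compound exposure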). The following applies: HEK293H PPARd-UAS-bla, beta-lactamase FRET ratio, antagonist, 17 h; series mostly up to 62 µM. The method in brief: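 Read-out is beta-lactamase FRET fluorescence, measured 2 h after substrate addition at room temperature. Beforehand, UAS-bla HEK293H cells carrying the PPARd reporter were exposed to compounds with L165041 at 300 nM final for 17 h at 37 C.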

The nature of experiment [5]: qHTS assay to identify small molecule agonists of the farnesoid-X-receptor (FXR) signaling pathway - cell viability counter screen (AID 743218; active means well fitted curve in the direction sought with a large enough effect in the repeat runs; an effect the other way counts as inactive or inconclusive; further: nearly all actives have a fitted effect of over 45% in size; further: potency means the concentration at half of the fitted maximal effect). The following applies: FXR-bla HEK293T viability, CellTiter-Glo luminescence, 16 h; series mostly up to 62.6 µM. The method, boiled down:
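HEK 293T FXR-bla cells; 5 h pre-incubation, 16 h compound exposure at 37 C; LiveBLAzer substrate 2 h RT, then CellTiter-Glo 30 min RT, luminescence.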

A short description of experiment [6]: qHTS assay to identify small molecule antagonists of the farnesoid-X-receptor (FXR) signaling pathway - cell viability counter screen (AID 743221; active means well fitted cell-killing curve with a large enough effect in the repeat runs, not every such curve was filed as active; further: nearly all actives have a fitted effect of over 50% in size; further: potency means the concentration at half of the fitted maximal effect). The following applies: FXR-bla HEK293T viability, CellTiter-Glo luminescence, 16 h; series mostly up to 62.6 µM. The method, boiled down:
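Compound effects on cell number were measured as CellTiter-Glo luminescence in HEK 293T cells expressing FXR-UAS-bla, after 16 h at 37 C with 50 uM CDCA (final).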

Experiment [7] concerns the target Vitamin D3 receptor (Homo sapiens) (UniProt P11473). As to the kind of experiment: qHTS assay to identify small molecule agonists of the vitamin D receptor (VDR) signaling pathway (AID 743222). Particulars: HEK293T VDR-UAS-bla, beta-lactamase FRET ratio, 16 h; series mostly up to 63.5 µM. The method in brief:
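VDR-bla cells, 2,000/well; 4 h preincubation 37C; cpd (DMSO) 16 h; LiveBLAzer B/G substrate 2 h RT; fluorescence intensity read.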

Experiment [8] can be described thus: qHTS assay to identify small molecule agonists of the vitamin D receptor (VDR) signaling pathway - cell viability counter screen (AID 743224; active means well fitted curve in the direction sought with a large enough effect in the repeat runs; an effect the other way counts as inactive or inconclusive; further: nearly all actives have a fitted effect of over 50% in size). The following applies: VDR-bla HEK293T viability, CellTiter-Glo luminescence, 16 h; series mostly up to 62.6 µM. The method in brief:
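Luminescence from CellTiter-Glo, read after 30 min at room temperature, reports viability of VDR-bla cells treated with compounds for 16 h at 37C in the wells used for the beta-lactamase FRET read.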

A short description of experiment [9]: qHTS assay to identify small molecule agonists of the NFkB signaling pathway - cell viability counter screen (AID 1159515). Further: nearly all actives have a fitted effect of over 55% in size. Particulars: NFkB-bla ME-180 viability, CellTiter-Glo luminescence, 5 h; series mostly up to 61 µM. The method, boiled down:
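Luminescence from CellTiter-Glo (30 min, room temperature) gives viability, measured in the same wells as the beta-lactamase reporter read. Cells were NFkB-bla ME-180, 2,000 per well, treated 5 hr with compounds.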

The nature of experiment [10]: qHTS assay to identify small molecule agonists of the endoplasmic reticulum stress response signaling pathway (AID 1159516; active means well fitted activation curve with a large enough effect in the signal ratio in the repeat runs, not every such curve was filed as active; the % refers to the signal ratio). Particulars: ESRE-bla HeLa, ER stress beta-lactamase reporter, 5 h; series mostly up to 61 µM. The method, boiled down:
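Read-out is beta-lactamase cleavage of a FRET substrate (405 nm excitation; 460 and 530 nm emissions) in ESRE-bla HeLa cells after a 5 hr compound exposure at 37 C. Substrate incubation ran 2 hr at room temperature.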

Experiment [11] in a line: qHTS assay to identify small molecule agonists of the endoplasmic reticulum stress response signaling pathway - cell viability counter screen (AID 1159517).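 Further: HeLa cells carrying an ER stress response element beta-lactamase reporter; nearly all actives have a fitted effect of over 50% in size.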 The following applies: ESRE-bla HeLa viability, CellTiter-Glo luminescence, 5 h; series mostly up to 61 µM. The method, boiled down: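 Counter-screen wells were identical to the reporter wells. Cells were plated at 1,500 per well and dosed for 5 hr, then read for luminescence 30 min after CellTiter-Glo addition.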

Experiment [12] concerns the target Nuclear receptor ROR-gamma (Homo sapiens) (UniProt P51449). The experiment can be described thus: qHTS assay to identify small molecule antagonists of the retinoid-related orphan receptor gamma (ROR-gamma) signaling pathway (AID 1159521; active means well fitted curve in the direction sought with a large enough effect in the repeat runs; an effect the other way counts as inactive or inconclusive). The following applies: Tet-on RORgamma CHO cells, RORE-luciferase, 16 h; series mostly up to 92.4 µM. The method in brief: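 Screening format: cell-based luciferase reporter in CHO cells with doxycycline-inducible RORγ. Compound pre-exposure lasts 2 h, doxycycline is 1 uM final, induction runs 16 h at 37 C, and ONE-Glo luminescence is read.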

Experiment [13] in a line: qHTS assay to identify small molecule agonists of the AP-1 signaling pathway - cell viability counter screen (AID 1159525). Further: nearly all actives have a fitted effect of over 55% in size. Particulars: ME-180 AP-1-bla cells viability, ATP luminescence, 5 h; series mostly up to 76.8 µM. The method in brief: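 AP-1-bla ME-180 cells in Opti-MEM with 0.5% dialyzed FBS, compound exposure 5 h at 37 C in 15-point titration. Viability read in the same wells as ATP content by CellTiter-Glo luminescence, normalised to tetra-n-octylammonium bromide and DMSO controls.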

A short description of experiment [14]: qHTS assay to identify small molecule agonists of the AP-1 signaling pathway (AID 1159526). The following applies: ME-180 (cervical carcinoma) AP-1-bla reporter, beta-lactamase FRET ratio, 5 h; series mostly up to 76.8 µM.
Experiment [15] concerns the target Retinoic acid receptor RXR-alpha (Homo sapiens) (UniProt P19793). The experiment can be described thus: qHTS assay to identify small molecule agonists of the RXR signaling pathway (AID 1159527). Further: nearly all actives have a fitted effect of over 35% in size. The following applies: HEK293T RXRa-UAS-bla, beta-lactamase ratio, 16 h; series mostly up to 76.8 µM. The method, boiled down:
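Fluorescence ratio readout (460 vs 530 nm) from GeneBLAzer RXR-alpha HEK 293T cells after 16 hr compound treatment; cells seeded 5 hr beforehand in low-serum, charcoal-stripped medium.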

The target in experiment [16] is Bile acid receptor (Homo sapiens) (UniProt Q96RI1). The experiment can be described thus: qHTS assay to identify small molecule agonists of the farnesoid-X-receptor (FXR) signaling pathway (AID 743220; active means well fitted activation curve with a large enough effect in the signal ratio in the repeat runs, not every such curve was filed as active; the % refers to the signal ratio). The following applies: HEK293T FXR-UAS-bla, beta-lactamase FRET ratio, 16 h; series mostly up to 62.6 µM. The method in brief:
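Beta-lactamase reporter under UAS control in GeneBLAzer FXR HEK 293T cells (5000/well) measured with LiveBLAzer FRET substrate after 2 h at room temperature. Compound exposure lasted 16 h at 37C.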

Experiment [17] shares this target. As to the kind of experiment: qHTS assay to identify small molecule antagonists of the farnesoid-X-receptor (FXR) signaling pathway (AID 743217; active means well fitted inhibition curve with a large enough effect in the signal ratio in the repeat runs, not every such curve was filed as active; the % refers to the signal ratio). Particulars: HEK293T FXR-UAS-bla, beta-lactamase ratio, CDCA-stimulated, 16 h; series mostly up to 62.6 µM. The method, boiled down:
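HEK 293T FXR-UAS-bla, 5000 cells/well; compound + CDCA 50 uM final; 16 h, 37 °C; B/G FRET substrate 2 h RT; fluorescence.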

Experiment [18] concerns the target Vitamin D3 receptor (Homo sapiens) (UniProt P11473). The experiment can be described thus: qHTS assay to identify small molecule antagonists of the vitamin D receptor (VDR) signaling pathway (AID 743223; active means well fitted inhibition curve with a large enough effect in the signal ratio in the repeat runs, not every such curve was filed as active; the % refers to the signal ratio). Particulars: VDR-UAS-bla HEK293T, beta-lactamase FRET ratio, 16 h; series mostly up to 61 µM. The method in brief:
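Beta-lactamase activity in VDR-bla cells is measured by FRET substrate fluorescence (2 h, room temperature) after cells spend 16 h at 37C with test compound and 3 nM final 1alpha,25-dihydroxyvitamin D3.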

Experiment [19] in a line: qHTS assay to identify small molecule antagonists of the vitamin D receptor (VDR) signaling pathway - cell viability counter screen (AID 743225; active means well fitted curve in the direction sought with a large enough effect in the repeat runs; an effect the other way counts as inactive or inconclusive; further: nearly all actives have a fitted effect of over 50% in size). Particulars: VDR-bla HEK293T viability, CellTiter-Glo luminescence, 16 h; series mostly up to 61 µM. The method, boiled down: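 In this counter screen, VDR-bla HEK 293T cells receive test compound plus 3 nM final calcitriol for 16 h at 37C. Room-temperature steps of 2 h with the beta-lactamase substrate, then 30 min with CellTiter-Glo, precede the luminescence read.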

Vitamin D3 receptor (Homo sapiens), sequence (P11473 whole entry, looked up): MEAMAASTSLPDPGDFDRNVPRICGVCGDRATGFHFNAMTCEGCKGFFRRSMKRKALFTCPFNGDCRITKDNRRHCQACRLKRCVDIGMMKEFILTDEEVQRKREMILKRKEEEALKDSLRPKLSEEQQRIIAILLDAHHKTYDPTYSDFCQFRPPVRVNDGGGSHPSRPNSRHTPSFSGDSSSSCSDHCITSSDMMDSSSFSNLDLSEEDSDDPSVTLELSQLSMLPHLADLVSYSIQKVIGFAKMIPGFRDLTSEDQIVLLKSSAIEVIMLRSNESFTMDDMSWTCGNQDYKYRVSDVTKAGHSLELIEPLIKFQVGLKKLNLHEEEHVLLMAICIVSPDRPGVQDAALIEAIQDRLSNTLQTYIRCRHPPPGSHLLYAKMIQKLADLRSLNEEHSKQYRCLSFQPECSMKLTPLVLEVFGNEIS
Bile acid receptor (Homo sapiens), sequence (Q96RI1 whole entry, looked up): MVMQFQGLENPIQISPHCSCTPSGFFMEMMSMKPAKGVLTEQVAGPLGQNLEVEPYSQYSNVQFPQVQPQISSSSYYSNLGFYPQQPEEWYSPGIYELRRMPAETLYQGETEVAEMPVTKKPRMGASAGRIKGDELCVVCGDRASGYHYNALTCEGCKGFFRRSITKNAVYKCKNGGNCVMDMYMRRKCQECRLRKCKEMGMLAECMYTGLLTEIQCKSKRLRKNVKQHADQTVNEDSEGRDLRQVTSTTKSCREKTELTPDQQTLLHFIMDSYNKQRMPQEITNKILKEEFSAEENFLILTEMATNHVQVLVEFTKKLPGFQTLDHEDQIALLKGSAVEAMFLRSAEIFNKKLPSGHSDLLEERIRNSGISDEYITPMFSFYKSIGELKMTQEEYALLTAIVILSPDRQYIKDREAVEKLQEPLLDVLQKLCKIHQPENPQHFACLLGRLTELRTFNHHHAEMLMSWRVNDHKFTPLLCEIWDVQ
Retinoic acid receptor RXR-alpha (Homo sapiens), sequence (P19793 whole entry, looked up): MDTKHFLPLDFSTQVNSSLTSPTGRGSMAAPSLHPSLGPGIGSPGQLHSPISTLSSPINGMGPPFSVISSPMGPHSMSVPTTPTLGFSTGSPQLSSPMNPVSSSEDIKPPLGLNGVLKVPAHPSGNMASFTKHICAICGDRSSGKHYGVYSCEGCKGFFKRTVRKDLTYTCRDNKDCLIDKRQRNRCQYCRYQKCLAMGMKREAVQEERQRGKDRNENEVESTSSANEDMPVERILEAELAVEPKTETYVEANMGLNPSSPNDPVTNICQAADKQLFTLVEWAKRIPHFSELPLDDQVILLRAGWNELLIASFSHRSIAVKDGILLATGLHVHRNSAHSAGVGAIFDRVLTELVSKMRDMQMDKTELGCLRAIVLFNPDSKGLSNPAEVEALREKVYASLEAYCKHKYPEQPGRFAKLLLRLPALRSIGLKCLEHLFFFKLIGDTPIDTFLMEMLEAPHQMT

For the compound `Oc1ccc(Cl)c(Cl)c1`, the Potency result in experiment [1], in [2], in experiment [3], in experiment [4], in experiment [5] and in experiment [6] was “inactive” in each case. Also, the Potency entry in experiment [7], in [8], in experiment [9], in experiment [10], in experiment [11] and in experiment [13] was “inactive” each time. Moreover, the Potency result in experiment [14] and in [15] was “inactive” in each case. Besides, the Potency in experiment [12] is 17 µM (active).
As for `COC(=O)N(OC)c1ccccc1COc1ccn(-c2ccc(Cl)cc2)n1`, the Potency entry in experiment [5], in experiment [16], in experiment [9], in experiment [10], in experiment [11] and in experiment [13] was “inactive” throughout. In addition, in experiment [12], the Potency was 0.273 µM (active).
For the compound `CCc1cccc(C)c1N(C(=O)CCl)[C@@H](C)COC`, the Potency result in experiment [1], in experiment [5], in experiment [6], in experiment [8], in experiment [9] and in [10] was “inactive” each time. The Potency result in [11] and in [14] was “inactive” throughout.
In the case of `Oc1ccc([C@H]2CNCc3c2ccc(O)c3O)cc1O`, the Potency entry in experiment [1], in experiment [2], in [3], in experiment [17], in [5] and in [16] was “inactive” in each case. Further, the Potency entry in experiment [6], in experiment [7], in [18], in experiment [8], in experiment [19] and in experiment [9] was “inactive” in each case. The Potency entry in [10], in experiment [11], in [13], in experiment [14] and in experiment [15] was “inactive” in each case.
As for `CO/N=C(/C1=NOCCO1)c1ccccc1Oc1ncnc(Oc2ccccc2Cl)c1F`, the Potency entry in experiment [2], in [6], in experiment [9], in experiment [10], in [11] and in [13] was “inactive” each time. Also, in experiment [14], the Potency result is “inactive”. Moreover, in [12], the Potency was 0.968 µM (active).
As to `CCCCCCC[CH2][Sn]([Cl])([Cl])[CH2]CCCCCCC`, the Potency in [1] was 24.5 µM (active); in [5], 11 µM (active); in experiment [6], 54.9 µM (active). In addition, the Potency result in experiment [16], in experiment [9], in experiment [10], in experiment [11] and in experiment [13] was “inactive” in each case.
